Screening results as filed in PubChem BioAssay.
This is a sample that favours compounds with a hit; in the whole collection about 3.9% have one here.
Anthrax LF prot = blocks Bacillus anthracis lethal factor protease. multiplex microsphere protease cleavage assay, LF. inhibition, % at 10 µM. 360,000 tested, 0.12% active. AID 588501
3CLpro inhibitor = SARS-CoV 3CLpro protease inhibition; P0C6X7; recombinant SARS-CoV 3CLpro, quenched FRET peptide cleavage; inhibition, % at 6 µM; 290,000 tested, 0.14% active; in the data active = inhibition above about 12%
BoNT-F LC inh = inhibitors of Botulinum neurotoxin F light chain protease; AID 588497; Multiplex microsphere protease cleavage assay, flow cytometry; 360,000 tested, 0.22% active; inhibition, % at 10 µM; in the data active = inhibition above about 35%, passing the limit was not always enough; inconclusive = no clear call, values can overlap the other calls
CCHF vOTU inh = CCHFV vOTU protease inhibition. Pep-AMC fluorescence. inhibition, % at 11.5 µM. 370,000 tested, 0.55% active. AID 651958; in the data active = inhibition above about 30%
Autofluor counter = compound fluorescence in toxin protease inhibitor counterscreen | AID 624483 | compound autofluorescence counterscreen, microsphere flow cytometry; hits give high values | 360,000 tested, 3.1% active | fluorescence intensity (concentration not given with the values); in the data active = fluorescence intensity above about 16000; inconclusive = no clear call, values can overlap the other calls
BoNT-A LC inh2 = BoNT A light chain protease inhibition; multiplex microsphere protease substrate cleavage, flow cytometry; inhibition, % at 10 µM; 360,000 tested, 0.17% active
A number is an active result; i = inactive; ? = inconclusive; nt = no result given. Rule as the data show it, unless noted: active = inhibition above about 30%; inconclusive = no clear call, values can overlap the other calls; inactive = below that.

SMILES	Anthrax LF prot	3CLpro inhibitor	BoNT-F LC inh	CCHF vOTU inh	Autofluor counter	BoNT-A LC inh2
Cn1c(NCc2ccco2)nc2ccccc21	i	i	i	i	17845	?
Cc1nn(CCC(=O)NNC(=S)Nc2ccc(F)cc2)c(C)c1[N+](=O)[O-]	i	i	i	i	22117	i
O=C1CC(C(=O)N(CC2CCCO2)C(C(=O)NC2CCCCC2)c2ccncc2)CS1 (centres undefined)	i	i	i	i	i	i
COc1ccc(NC(=O)CSc2nc(C)cc(C(F)(F)F)n2)cc1	i	i	i	i	i	i
COCC(=O)Nc1nc2n(n1)C(c1ccc(OC)cc1)CC(c1ccc(OC)cc1)N2 (centres undefined)	i	i	i	i	21259	?
CC1C(c2ccccc2)C(C#N)(C#N)C2(C#N)C(=O)NC1(N)C2C (centres undefined)	i	i	i	i	37669	i
CCN(CC)CCOc1ccc2nc(N(C)C)sc2c1	i	i	i	i	i	i
O=C(O)C(c1ccccc1)N1C(=O)/C(=C\c2ccc(-c3ccc(Br)cc3)o2)SC1=S (centres undefined)	i	i	i	i	i	65
COc1ccc(C(=O)c2oc3ccccc3c2N)cc1	i	i	i	i	20810	i
CN(C)C(=C(C#N)C#N)N1CCN(c2ccc(Cl)c(Cl)c2)CC1	i	i	i	i	20347	i
CCCCCCNC(=O)CCNC(=O)c1cc(OC)c(OC)c(OC)c1	i	i	i	i	22280	i
N#C/C(C(=O)c1ccccc1)=C1/CCCN1	i	i	i	i	23223	i
CC(=O)Nc1ccc(S(=O)(=O)NCCc2ccc(S(N)(=O)=O)cc2)cc1	i	i	i	i	i	i
O=C(NCCN1CCOCC1)c1noc2c1CCc1ccccc1-2	i	i	i	i	23180	i
CCn1c(SCc2nc3ccccc3[nH]2)nnc1-c1ccc(OC)cc1	i	i	i	i	23993	i
COc1cc(C(=O)NCCc2ccc3c(c2)OCCO3)ccc1OCC(=O)N1CCOCC1	i	i	i	i	16542	i
CN(Cc1ccccc1)C(=O)CCNS(=O)(=O)c1ccc2c(c1)oc(=O)n2C	i	i	i	i	20317	i
CCOc1ccc(C(=O)c2ccc(OCC)c(N)c2)cc1N	i	i	i	i	16397	i
Cc1ccc(C)c(OCCCN2CCCC2)c1	i	i	i	i	21161	i
CCCCCCNC(=O)C1CSCCS(=O)(=O)N1Cc1ccc(OC)cc1 (centres undefined)	nt	nt	nt	i	nt	nt
Cc1ccccc1N1C(=O)CC(=O)NC1=O	i	i	i	i	21951	i
Cc1ccc(-c2nnn(CC(=O)N(CC(=O)NCC3CCCO3)c3ccc(F)c(Cl)c3)n2)o1 (centres undefined)	i	i	i	i	25388	i
COc1cc(SC)ccc1C(=O)NCc1ccc(C)cc1	i	i	i	i	19956	i
CCCC(=O)Nc1ccc2oc(-c3ccncc3)nc2c1	i	i	i	i	16375	i
CC(C)(C)c1ccc(S(=O)(=O)/N=C2\C=C(NS(=O)(=O)c3ccccc3)C(=O)c3ccccc32)cc1	i	i	i	54	i	i
SMILES	Anthrax LF prot	3CLpro inhibitor	BoNT-F LC inh	CCHF vOTU inh	Autofluor counter	BoNT-A LC inh2
C=CCN1[C@H](CO)[C@H](c2ccccc2)[C@@H]1C#N	nt	nt	nt	i	nt	nt
Cc1ccc(C)c2[nH]c(=O)c(CN(Cc3ccco3)S(=O)(=O)c3ccc4c(c3)OCCO4)cc12	i	i	i	i	22529	i
CCc1ccc(NC(=O)CSc2nnc(-c3ccccn3)n2C)cc1	i	i	i	i	19708	i
CCOC(=O)CC[C@H]1CC[C@]2(CCCN(S(C)(=O)=O)C2)O1	nt	nt	nt	i	nt	nt
O=C(NCc1ccccn1)c1cc(S(=O)(=O)N2CCN(c3ccccc3)CC2)ccc1Cl	i	i	i	i	22854	?
O=S1(=O)N[C@H](Cc2ccccc2)COc2cc(Br)ccc21	nt	nt	nt	i	nt	nt
CCCCNC(=O)OCCNC(=O)NC	i	i	i	i	18838	?
CCCCC(=O)Nc1ncc(Br)s1	i	i	i	nt	21554	i
Nn1c(SCc2ccc([N+](=O)[O-])cc2)nnc1-c1n[nH]c2c1CCC2	nt	nt	nt	i	nt	nt
O=C(NC1CCCCN(Cc2cccc(C(F)(F)F)c2)C1=O)c1ccc(F)c(F)c1 (centres undefined)	nt	nt	nt	i	nt	nt
N#CCC[C@H]1CC[C@]2(CCCN(Cc3cccc4ccccc34)C2)O1	nt	nt	nt	i	nt	nt
CN(C)S(=O)(=O)c1cccc(C(=O)N/N=C\c2ccc(-c3ccccn3)cc2)c1	nt	nt	nt	i	nt	nt
COC(=O)C1CN(C2CC2)CCS(=O)(=O)N1Cc1cn(Cc2ccc(C)cc2)nn1 (centres undefined)	nt	nt	nt	i	nt	nt
C[C@@H]1CCN(C2CC2)S(=O)(=O)c2ccc(N3CC[C@@H](N(C)C)C3)cc2O1	nt	nt	nt	i	nt	nt
CCN1CCN(C(=O)c2ccc3c(=O)n(Cc4ccccc4OC)c(=S)[nH]c3c2)CC1	i	i	i	i	18735	i
N#C/C(C(=O)N1CCOCC1)=C1\Nc2ccccc2S1	i	i	i	i	20837	i
CCOc1ccc(CCNC(=O)c2cccc(N3CCCC3=O)c2)cc1OCC	i	i	i	i	i	i
S=C(Nc1ccc2c(c1)OCO2)NC1CCN(Cc2ccccc2)CC1	i	i	i	i	20636	i
O=C(CCn1nnc(-c2cccs2)n1)NCc1cccs1	nt	nt	nt	i	nt	nt
Cc1cc(NC(=O)CN2CCN(S(=O)(=O)c3ccc(Cl)cc3)CC2)no1	i	i	i	i	19724	i
COc1ccccc1CNC(=O)c1cccs1	i	i	i	i	23731	i
COc1ccccc1N1CCN(C(=O)C2C3C=CC4(CN(Cc5ccccc5Cl)C(=O)C24)O3)CC1 (centres undefined)	i	i	i	i	20591	i
Cc1ccc(-c2nc(NC(=O)CSc3nnc(C)s3)ns2)cc1	i	i	i	i	i	i
O=C(CCc1ccc(S(=O)(=O)NCCc2ccccc2)cc1)NCc1ccc2c(c1)OCO2	i	i	i	i	24716	i
COc1ccc(Cn2c(NC(=O)c3ccccc3)nc(Cc3ccccc3)c2-c2ccccc2)cc1	nt	nt	nt	i	nt	nt
SMILES	Anthrax LF prot	3CLpro inhibitor	BoNT-F LC inh	CCHF vOTU inh	Autofluor counter	BoNT-A LC inh2
Oc1ccc2[nH]cc(CCc3ccccc3)c2c1-c1ccccc1	nt	nt	nt	i	nt	nt
CCN1CCc2c(sc(NC(=O)c3ccc4ccccc4c3)c2C(N)=O)C1	i	i	i	i	i	i
COc1ccc(NC(=O)CN2C(=O)C(C)Oc3ccccc32)cc1 (centres undefined)	i	i	i	i	23500	i
COc1ccccc1-c1ccc(NC2CCCCC2)nn1	i	i	i	i	23544	i
Cc1c(N=C2C=C(Br)C(=O)C(Br)=C2)c(=O)n(-c2ccccc2)n1C	i	i	i	i	i	i
COc1cccc(C=NNC(=S)NC2CC3CCC2C3)c1O (centres undefined)	nt	nt	nt	i	nt	nt
CC(Sc1nc2ccccc2[nH]1)C(=O)O (centres undefined)	i	i	i	i	23428	i
Cc1onc(-c2ccccc2)c1C(=O)NCCN1CCOCC1	i	i	i	i	i	i
COc1ccc(OC)c(NS(=O)(=O)c2cccs2)c1	i	i	i	i	22109	i
CCCNC(=O)c1c(N)n(-c2ccc3c(c2)OCO3)c2nc3ccccc3nc12	i	i	i	i	21855	?
O=C(Cn1nnc(-c2cccc(C(F)(F)F)c2)n1)N1CCOCC1	i	i	i	i	22585	i
